Results: PubChem BioAssay AID720641 (ICCB-Longwood Screening Facility, Harvard Medical School, 2013)
Among all 170,000 compounds or so, about 900 (0.53%) were called active.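 How the source made its calls: active means relative growth at most 50% at the other temperature and 20+ points below 30 °C, or under 10% at both; inactive means the rest, inconclusive results apart.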 The entries come from a sample that favours actives as a whole.

Assay: Staphylococcus aureus RN4220 growth blockers – two temperatures, LtaS inhibitor project, primary screen (AID 720641)
Conditions: S. aureus RN4220 growth, OD600, 20 h, 42 °C, stronger effect = lower value

Structure (SMILES)	relative growth	relative growth (measured here: growth at 30 °C) [%]
[C-]#[N+]c1ccc(Cl)cc1C(C)S(=O)(=O)c1ccc(C)cc1 (stereo not given)	4.29% (active)	7.07
CN(C)c1ccc(/C=C2/C(=O)C3CCN2CC3)cc1	112% (inactive)	95.5
Cc1cc(N2CCNCC2)nc(C)n1	91.3% (inactive)	82.9
CN1C(=O)C(C(=O)O)C2CC1Oc1ccccc12 (stereo not given)	91.5% (inactive)	72.8
O=C(Cn1cc(/C=C2/C(=O)NC(=O)N(Cc3ccco3)C2=O)c2ccccc21)NCC1CCCO1 (stereo not given)	98.4% (inactive)	86.3
